From PubChem BioAssay (NCI)
About 83,000 compounds went through this panel and 20% of them were active in at least one assay; those are over-represented in the sample as a whole.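 Interpretation: 100, growth as untreated; towards 0, rising growth inhibition; 0, no net growth; 0 to -100, cell death. Compounds scoring below 10 were considered active.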 Activity calls are given as the source filed them.

Legend:
Experiment in all cases: NCI-60 one-dose screen, 48 h (100 = growth as untreated, 0 = no growth, -100 = all killed)
Conditions in all cases: 10 µM unless noted
[1] = system: NCI-H23 lung
[2] = system: NCI-H226 lung
[3] = system: NCI-H322M lung
[4] = system: HOP-62 NSCLC
[5] = system: NCI-H460 lung
[6] = system: HOP-92 NSCLC
[7] = system: NCI-H522 lung
[8] = system: A549/ATCC NSCLC
[9] = system: 786-0 renal
[10] = system: COLO 205 colon

Measured: growth

CCc1ccccc1-c1nc(CN[C@@H]2C[C@@H]3C[C@H]([C@H]2C)C3(C)C)c(C)o1
active: [1] -78.7% | [2] -68.7% | [3] -92.5% | [4] -78.9% | [5] -54.5% | [6] -81.5% | [7] -85.9% | [8] -49.7% | [9] -82.1% | [10] -74.8%

COc1ccc2c(c1)C(Sc1ccc(Cl)cc1)c1c(nc(N)c(C#N)c1N)O2 (stereo not given)
inactive: [1] 74.6% | [2] 64.9% | [3] 86.4% | [4] 61.8% | [5] 63.2% | [6] 76.7% | [7] 54.5% | [8] 53.7% | [9] 61.8% | [10] 87.2%

CN(C)CCCc1ccc(Nc2cnn(C)c(=O)c2Cl)cc1
inactive: [1] 98% | [2] 99% | [3] 92.9% | [4] 108% | [5] 103% | [6] 110% | [7] 96.3% | [8] 93.8% | [9] 95.9% | [10] 118%

CN1CCN(c2ccc3c4c(cccc24)C(=O)N(c2cccc(-c4nn(-c5ccccc5)cc4-c4nc5ccccc5s4)c2)C3=O)CC1
inactive: [1] 97.9% | [2] 95.9% | [3] 111% | [4] 114% | [5] 18.5% | [6] 71.7% | [7] 110% | [8] 97.9% | [9] 46.5% | [10] 91.1%

Cn1cc(-c2cc3nc(-c4cn(C)c5ncc(Br)cc45)cc(N)n3n2)c2cc(F)ccc21
inactive: [1] 15.2% | [2] 10.9% | [3] 35.3% | [4] 15% | [5] 20.9% | [10] 51.6%
active: [6] -18.3% | [7] 2.15% | [8] 0.571% | [9] -5.13%

Cc1nn(-c2ccccc2)c2ncn(CC(=O)N/N=C/c3ccccc3O)c(=O)c12
inactive: [1] 40.7% | [2] 47.6% | [3] 39.1% | [4] 27.4% | [5] 17.7% | [6] 55.8% | [7] 21% | [8] 38.9% | [9] 37.2% | [10] 10.3%

COc1cc(C2CC(c3ccc(C(F)(F)F)cc3)=Nc3c(N)nc(N)nc3N2)ccc1Oc1nc(Nc2ccc(F)cc2)nc(N(C)C)n1 (stereo not given)
inactive: [1] 82.2% | [2] 58.6% | [3] 90.8% | [4] 81.2% | [5] 13% | [6] 33.3% | [7] 30% | [8] 45.9% | [9] 39.1% | [10] 39%

O=C1Nc2cc(-c3ccc(NS(=O)(=O)c4ccc(C(F)(F)F)cc4)cc3)ccc2/C1=C/c1ccc[nH]1
active: [5] 5.56% | [7] -18.4%
inactive: [1] 11% | [2] 49.7% | [3] 44% | [4] 43.5% | [6] 42.8% | [8] 18.7% | [9] 40.8% | [10] 23.9%

O=C(NNC(=S)NC(=O)c1ccccc1)c1ccc(OCc2nc3ccc(Cl)cc3[nH]2)cc1
inactive: [5] 11.6%
active: [1] -71.3% | [2] -43.9% | [3] -41.5% | [4] -64.3% | [6] -10.8% | [7] 1.39% | [8] -29.2% | [9] 0.779% | [10] -22.5%

CCOc1ccc(-c2cc(-c3cc(C(C)C)c(O)cc3C)nn2-c2ccc(S(N)(=O)=O)cc2)cc1
active: [7] 1.3%
inactive: [1] 27.6% | [2] 67.4% | [3] 66.6% | [4] 65.4% | [5] 23.9% | [6] 47.4% | [8] 32% | [9] 37.1% | [10] 131%

COc1ccc([C@H]2C(C(=O)c3ccc(Cl)cc3)C3(N[C@@H]2c2ccccc2)C(=O)Nc2ccccc23)cc1 (stereo not given in full)
inactive: [1] 21.2% | [2] 24.9% | [3] 54.5% | [4] 51% | [5] 18.3% | [6] 23% | [7] 29.5% | [8] 31% | [9] 28.4%
active: [10] -6.01%

Cc1cc(Cl)ccc1NC(=O)Nc1ccc(-c2ccc3c(c2)NC(=O)/C3=C\c2ccc[nH]2)cc1
inactive: [1] 74.4% | [2] 107% | [3] 98.6% | [4] 99.6% | [5] 66.8% | [6] 115% | [7] 103% | [8] 105% | [9] 105% | [10] 130%

CCC(=O)c1cc(C(=O)OC)c2ccc3c4ccccc4ccc3n12
inactive: [1] 85.2% | [2] 50.4% | [3] 93.5% | [4] 65.4% | [5] 26.1% | [6] 88.7% | [7] 102% | [8] 67.9% | [9] 66.8% | [10] 80.5%
